MPTP inh: permeability transition pore inhibition; isolated mouse mitochondria, Ca2+ swelling absorbance, 30 min; inhibition, % at 10 µM; 360,000 tested, 1.4% active; AID 602449;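 active means inhibition of 50% or more, scaled per plate between neutral and stimulator controls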;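 further: 0% = DMSO wells given calcium and 100% = 1 mM EGTA wells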
NadD inh: inhibitors of Staphylococcus aureus NadD | AID 602399 | purified NadD enzyme, colorimetric absorbance read-out | 360,000 tested, 0.78% active | inhibition, % at 20 µM; in the data active means inhibition above about 26%
TAG inh: triacylglycerol accumulation inhibition | H9c2 cells, Nile Red lipid (TAG) fluorescence; cells loaded with 200 µM oleic acid | AID 651582 | 230,000 tested, 0.66% active | inhibition, % at 12.5 µM;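 active means pattern-corrected inhibition of lipid staining of at least 50% with the nuclear-stain viability signal not falling by more than 50%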;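 further: 0% = DMSO wells and 100% = triacsin C control wells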
aDG glyco act: alpha-DG glycosylation activation; 360,000 tested, 0.22% active; Pro5-aDG cells, alpha-DG glycosylation AlphaScreen (IIH6); 0% Pro5, 100% B10-LARGE cell signal; activation, % at 10 µM; AID 624168;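 active means activation of at least 8% versus controls, or a plate z-score of at least 8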;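 further: Pro5 are CHO cells carrying HIG-tagged alpha-DG that lacks glycosylation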
Rh123 counter: membrane potential counter-screen of mitochondrial pore inhibitors; inhibition, % at 10 µM; AID 624504; 5,000 tested, 78% active; isolated mitochondria, Rhodamine 123 fluorescence; shares compounds with MPTP inh; in the data active means inhibition above about 22%;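 further: 0% = DMSO vehicle and 100% = positive control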
Active calls of the source: *; · = no result shown. Hits are enriched below; roughly 2.7% of the tested compounds scored in any of these assays.

SMILES | MPTP inh | NadD inh | TAG inh | aDG glyco act | Rh123 counter
Cc1ccc(C)c(-n2cc(CNCCCn3cccn3)c(-c3ccccc3)n2)c1 | 4 | -11 | 0 | 0 | ·
Cc1nc2ccc(C(=O)N3c4ccccc4N=C(c4ccc(C(F)(F)F)cc4)C3C(=O)NC(C)(C)C)cc2[nH]1 (configuration not stated) | 1 | · | · | 0 | ·
COc1cccc(C(=O)Nc2nc(-c3ccc(S(=O)(=O)N4CCOCC4)cc3)cs2)c1 | -2 | -1 | 22 | 0 | ·
O=C(Nc1ccc(N2CCOCC2)cc1)Nc1ccc(Cl)c(Cl)c1 | 93* | -5 | · | 1 | 80*
CCCCNc1cc(C)nc(NCc2ccccc2)n1 | 104* | -7 | -14 | 0 | 131*
CN1CCN(C2=Cc3ccccc3Sc3cc(F)ccc32)CC1 | 98* | -9 | 17 | 2 | -9
COc1ccccc1NC(=O)Nc1ccc(-n2ccc(C(F)(F)F)n2)cc1 | 28 | -5 | -4 | 2 | ·
CCS(=O)(=O)C1=NN2C(=N)/C(=C\c3ccc(OCCOc4cccc(OC)c4)c(OC)c3)C(=O)N=C2S1 | 3 | 18 | · | 0 | ·
Cc1cc(C(=O)OCC(=O)Nc2cccc(S(=O)(=O)N(C)C)c2)c2ccccc2n1 | 0 | -5 | · | 0 | ·
CCOc1cccc(-c2nn(-c3ccccc3)cc2/C=C(/C#N)C(=O)NCCCn2ccnc2)c1 | -1 | 21 | · | 0 | ·
Cc1ccccc1-c1nn(-c2ccc(F)cc2F)cc1CNCCCN(C)C | 87* | -10 | 31 | 1 | -12
O=C(NCc1cccc(C(F)(F)F)c1)c1cc(Cl)ccc1Cl | 12 | -3 | · | 2 | ·
Cc1ccccc1NC(=O)c1cc(C(=O)c2cc(Cl)ccc2O)cn(-c2ccccc2C)c1=O | 90* | 30 | 5 | 0 | 75*
COc1ccc2cc(Br)ccc2c1CC(=O)NCCCN1CCOCC1 | 2 | -8 | 15 | 0 | ·
COc1ccc2c(CN3CCCCCCC3)cc(=O)oc2c1 | -1 | -8 | · | 0 | ·
O=C(Nc1ccccc1)N1CCCN(Cc2ccccc2F)C1 | 2 | 7 | 4 | 0 | ·
CCc1ccc(NC(=O)COC(=O)C2(c3ccc(Cl)cc3)CCCC2)cc1 | 65* | 6 | · | 1 | 75*
COc1ccc(-c2csc(NS(=O)(=O)c3ccc([N+](=O)[O-])cc3)n2)cc1 | 84* | 8 | · | 0 | 78*
Cn1nc(CSc2ccccc2)c(C=O)c1Cl | -1 | 2 | · | 0 | ·
Cc1cccc(C(=O)Nc2ccccc2C(=O)OCC(=O)Nc2ccc(C#N)cc2)c1 | 77* | 7 | -2 | 0 | 62*
CN(C)c1ccc(C=c2c3ccccc3n3c2cc(-c2ccccc2)[n+]3C)cc1 | 58* | 2 | 4 | 0 | 75*
CCCCCCCCNc1ncnc2ccccc12 | 103* | -8 | · | 4 | 87*
CCN(CC)c1ccc(C(=O)OCC(=O)Nc2cc(C)on2)cc1 | 0 | 0 | 1 | 0 | ·
CCC1(c2ccccc2)SCC(c2ccccc2)=NC1=O (configuration not stated) | 0 | -2 | -37 | 1 | ·
CCCCCc1c(-c2ccccc2OC)ncn1CCc1ccccc1OC | 81* | 2 | · | 0 | 113*
SMILES | MPTP inh | NadD inh | TAG inh | aDG glyco act | Rh123 counter
CN(C)c1ccc(C=c2c3ccccc3n3c2c2c([n+]3C)CCCC2)cc1 | 65* | -1 | -4 | 1 | 76*
Cc1ccc2nc(N/C(=N/S(=O)(=O)c3ccc(F)cc3F)c3ccccc3)sc2c1 | 50* | 3 | -7 | 0 | 69*
CCOC(=O)c1cnc(SCC(=O)Nc2ccc(NC(C)=O)c(OC)c2)nc1N | -1 | -2 | 18 | 0 | ·
O=C(Nc1ccc2ccccc2c1)C(c1ccccc1)C1CCCC1 (configuration not stated) | 79* | -5 | · | 1 | 62*
CC1=C/C(=N\OS(=O)(=O)c2ccccc2)C(C)=CC1=O | 98* | 1 | 18 | -1 | 100*
Cc1ccc(-c2csc(/C(C#N)=C(\O)CCl)n2)cc1 | 91* | 11 | 0 | 0 | 64*
C=CC[C@H](CC(=O)N(CCO)Cc1ccccc1)C(=O)N[C@H](COC(=O)[C@@H](CC=C)Cc1ccc(F)cc1)Cc1c[nH]c2ccccc12 | 2 | -3 | 26 | 0 | ·
COc1ccc([N+](=O)[O-])cc1NC(=S)NC(NC(=O)C(c1ccccc1)c1ccccc1)C(Cl)(Cl)Cl (configuration not stated) | 95* | 26 | 18 | 2 | 64*
O=C(CSc1nnc(Cc2ccccc2)c(=O)[nH]1)Nc1ccccc1 | 2 | 1 | -1 | 0 | ·
O=C1CCCN2N=C(SCC(=O)Nc3cccc(C(F)(F)F)c3)SC2=N1 | 74* | -2 | · | 2 | 74*
COc1ccc(CCC(=O)Nc2ccc(Cl)c(S(=O)(=O)N3CCCC3)c2)cc1 | 96* | -4 | -25 | 0 | 85*
O=S(=O)(c1ccc(NC(=S)N/N=C/c2ccc(N3CCOCC3)cc2)cc1)N1CCOCC1 | 0 | 1 | · | 0 | ·
CN(Cc1ccccc1)C(=O)c1cnc(Cc2c[nH]c3ccccc23)c(I)c1 | -1 | 4 | 6 | 0 | ·
COc1ccc(Cn2c(SCC#N)nc3ccc(N4CCOCC4)cc3c2=O)cc1 | 3 | 15 | -10 | 0 | ·
O=C(COc1ccccc1)Nc1ccccc1NS(=O)(=O)c1cccs1 | 9 | 2 | -8 | 0 | ·
Cn1c(=O)c2c(nc(NCc3ccco3)n2C/C=C/c2ccccc2)n(C)c1=O | 89* | -3 | · | 3 | 106*
O=C(Nc1ccc(Oc2ccccc2)cc1)C1CCN(c2c3c(nc4ncnn24)CCC3)CC1 | 67* | 14 | 1 | 3 | 76*
O=C(O)C1C=Cc2ccccc2N1C(=O)c1ccccc1 (configuration not stated) (tested in a mixture with another compound) | 0 | 1 | -15 | 0 | ·
C=CCc1cc(Cl)ccc1OC(=O)Nc1cccc(Cl)c1 | 93* | -8 | -14 | 0 | 97*
COc1ccc(OC)c(NC(=O)c2ccccc2N(Cc2ccccc2)S(C)(=O)=O)c1 | 1 | -19 | -21 | 0 | ·
CCOC(=O)C1=CCN(S(=O)(=O)c2ccc(C)cc2)C1c1ccccc1F (configuration not stated) | 0 | -6 | · | 0 | ·
Cc1cccc(-c2nnc(SCC(=O)N3c4ccccc4CCc4ccccc43)n2C)c1 | 0 | 9 | · | 0 | ·
COc1ccc(Cl)cc1NC(=S)NCCC(c1ccccc1)c1ccccc1 | 67* | -3 | · | 1 | 91*
Cc1cccc(C)c1NC(=O)COC(=O)c1ccc2c(c1)OCO2 | -1 | 2 | · | 0 | ·
CC(C)[C@@H]1CC[C@@H](C)C[C@H]1OC(=O)C[n+]1cc(-c2ccc(Cl)cc2)n2c1CCCCC2 | 64* | 6 | 80* | 0 | 86*
C=C1CC[C@@H]2[C@](C)(CO)[C@H](O)CC[C@@]2(C)[C@@H]1C/C=C1/C(=O)OCC1O (some centres not stated) | -2 | -5 | -10 | 1 | ·
CCCCCn1c(N)c(-c2nc3ccccc3o2)c2c([N+](=O)[O-])nn(CC)c(=O)c21 | 23 | 10 | · | 0 | ·
CCCCc1c(-c2ccccc2OC)ncn1CCc1ccccc1OC | 80* | 4 | · | 0 | 115*
Cc1cccc(CSCC(=O)N2CCN(S(=O)(=O)c3ccccc3C#N)CC2)c1 | -1 | -7 | -3 | 0 | ·
Cc1ccc(Nc2n[nH]c(=S)s2)c(C)c1 | -2 | 6 | 0 | 0 | ·
